Assay outcomes from PubChem BioAssay.
Shown are actives, neighbours in structure and some others; about 3.5% of the full set was active somewhere.
TEAD-YAP block: TEAD-YAP interaction inhibition. HEK-TIYL cells, TEAD-Gal4/YAP UAS-luciferase luminescence. inhibition, % at 9.12 µM. hit rate 1.4% among 640,000; in the data active = inhibition above about 32%;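 also: 0% = median of test compound wells and 100% = reference inhibitor wells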
MITF primary: blocks human microphthalmia-associated transcription factor | O75030 | AlphaScreen MITF homodimerization, bead proximity signal | inhibition, % at 2.6 µM | hit rate 0.91% among 650,000 | AID 1259374; in the data active = inhibition above about 50%;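 also: 0% = vehicle wells with protein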
GPR151 activ: activates the human receptor GPR151 | hit rate 1% among 650,000 | AID 1508602 | PathHunter beta-arrestin GPR151 cells, luminescence | activation, % at 11.2 µM; in the data active = activation above about 4.9%;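 also: 0% = median of compound wells and 100% = cells with positive control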
FBW7 act: activators of human E3 ligase FBW7. Q969H0. normalized activity (activation), % at 26.1 µM. hit rate 0.13% among 650,000. AlphaScreen FBW7–phospho-cyclin E peptide binding, activator screen; in the data active = normalized activity above about 1.9%;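 also: purified mutant Fbw7 with reduced substrate affinity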
Target sequence (Q969H0 whole entry, looked up): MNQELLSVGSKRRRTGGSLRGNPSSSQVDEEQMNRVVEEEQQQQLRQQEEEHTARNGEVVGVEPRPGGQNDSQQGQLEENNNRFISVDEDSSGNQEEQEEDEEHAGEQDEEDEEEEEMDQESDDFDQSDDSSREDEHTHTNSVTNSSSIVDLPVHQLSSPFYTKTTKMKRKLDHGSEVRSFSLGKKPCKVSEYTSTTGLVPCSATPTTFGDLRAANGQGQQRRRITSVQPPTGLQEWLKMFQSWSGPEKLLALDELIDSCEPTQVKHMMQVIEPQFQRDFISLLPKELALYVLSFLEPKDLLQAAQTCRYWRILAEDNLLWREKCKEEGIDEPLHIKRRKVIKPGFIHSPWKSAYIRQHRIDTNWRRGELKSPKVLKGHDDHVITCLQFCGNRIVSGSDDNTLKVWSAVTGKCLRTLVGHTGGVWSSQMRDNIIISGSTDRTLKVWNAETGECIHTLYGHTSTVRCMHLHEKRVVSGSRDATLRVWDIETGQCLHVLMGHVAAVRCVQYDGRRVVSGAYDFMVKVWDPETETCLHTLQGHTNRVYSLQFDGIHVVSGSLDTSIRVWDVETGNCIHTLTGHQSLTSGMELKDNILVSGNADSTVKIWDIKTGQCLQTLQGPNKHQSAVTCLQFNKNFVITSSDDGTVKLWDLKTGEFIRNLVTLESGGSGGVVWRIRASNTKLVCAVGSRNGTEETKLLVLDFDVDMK
GPR151 confirm: human GPR151 activation, confirmation screen | shares compounds with GPR151 activ | GPR151 PathHunter beta-arrestin cells, luminescence, 90 min; % of EA-reagent control over plate median | activation, % at 11.2 µM | 6,700 tested, under 10 active | AID 1508609;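 active = mean percent activation across replicates above the confirmation screen cutoff of 4.91%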
GPR119 counter: GPR119 activation, counter-screen for GPR151 activators; shares compounds with GPR151 activ; GPR119 PathHunter beta-arrestin cells, luminescence, 90 min; 0 = compound-well median, 100 = enzyme-acceptor control; activation, % at 11.2 µM; hit rate 0.3% among 6,700; AID 1508611;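 active = mean percent activation in the counterscreen above 29.09%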;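 also: counterscreen on off-target GPR119 to flag nonselective hits from the GPR151 activator screen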
Starred values were filed as active, the others as inactive; . = not tested or not shown; ! = not confirmed by another sample.

SMILES | TEAD-YAP block | MITF primary | GPR151 activ | FBW7 act | GPR151 confirm | GPR119 counter
CC(CCc1ccccc1)NC(=O)Cn1nc(Cc2ccncc2)c2ccccc2c1=O (centres undefined) | -3.1 | 19.8 | 5.8* | 0.3 | 2.3 | 4.4
O=C(Nc1cccc(-c2nc3ccccc3s2)c1)C12CC3CC(CC(C3)C1)C2 | -5.4 | -12.9 | 5.5* | -0.2 | 0.6 | -0.5
O=[N+]([O-])c1ccc(CSC2=NCCN2S(=O)(=O)c2ccccc2)cc1 | 0.6 | 24.4 | 5.1* | 1.4 | 0.6 | -1.0
CCCNc1ccnc2c(-c3cc(OC)c(OC)c(OC)c3)cnn12 | -7.0 | 4.1 | 0.1 | -0.5 | . | .
NS(=O)(=O)c1ccc(CCNC(=O)c2ccccc2Oc2ccccc2)cc1 | -0.9 | -7.7 | 6.7* | -0.7 | -0.7 | -3.5
O=C(NC1CC1)c1cnc(Nc2ccc3ncccc3c2)s1 | -37.4 | 2.1 | 6.3* | -0.1 | -1.3 | -12.3
Cc1cc(/C=N/n2cnnc2)c(C)n1-c1ccc(Cl)cc1 | -1.6 | 9.8 | -1.2 | 0.0 | . | .
CC(=O)Nc1ccc(NC(=O)COc2ccc(Br)cc2Cl)cc1 | -17.6 | -9.4 | -0.5 | -0.1 | . | .
CCC(C)N(C)C(=O)c1cc2ccccc2c(-c2ccccc2Cl)n1 (centres undefined) | -1.7 | 1.2 | 5.4*! | 0.0 | 0.5 | 1.6
Cc1cc(C)n(-c2cc(NCCNC(=O)Nc3cccc(F)c3C)ncn2)n1 | 15.9 | 1.6 | -1.6 | 0.0 | . | .
COc1ccc(C(=O)Nc2c(C(=O)Nc3ccccc3OC)oc3cccnc23)cc1 | -3.6 | 4.4 | -0.6 | 0.2 | . | .
CC(C)Oc1cc(S(=O)(=O)N2CCCCC2)ccc1N | 1.1 | 6.2 | 9.9* | -0.1 | -1.0 | -15.6
NS(=O)(=O)c1ccc(CNc2ccc3ncc(-c4cccc5cccnc45)n3n2)cc1 | 2.4 | -0.7 | 0.1 | 0.0 | . | .
c1ccc(CNc2nc(-c3cccs3)nc3c2ncn3C2CCCCC2)cc1 | -1.4 | 14.8 | -2.1 | 0.1 | . | .
CC(=O)c1ccc(OCC(=O)Nc2ccccc2)cc1 | -39.4 | 10.4 | 5.8* | 0.0 | -1.6 | -15.7
CCNC(=O)C(=O)NCC1CCCN1S(=O)(=O)c1ccc(C)cc1 (centres undefined) | -1.7 | -1.1 | 6.2* | -0.1 | -0.6 | -3.0
COc1ccc(Cc2nc(SCC(=O)Nc3cccc(C(=O)OC(C)C)c3)n[nH]2)cc1 | -2.4 | 9.0 | 5.8* | 0.1 | -0.4 | 0.8
COc1ccc(OC)c(C2=C/C(=C/c3cccc(OC)c3OC)C(=O)O2)c1 | -6.3 | -5.2 | 5.1* | 0.0 | 0.0 | 4.1
Cc1ccc(-n2c(SCC(=O)Nc3ccccc3Cl)nc3c(sc(=S)n3-c3cc(C)ccc3F)c2=O)cc1 | -8.3 | -12.3 | 0.6 | -0.1 | . | .
COc1ccc(N2C(=O)CC(NCCNC(=O)c3ccc(Cl)cc3)C2=O)cc1 (centres undefined) | 2.8 | 7.1 | 17.8* | 0.2 | -0.1 | 12.2
COc1ccc(-c2nnc(SCC(=O)Nc3cccc(Cl)c3C)nc2-c2ccc(OC)cc2)cc1 | 8.7 | 1.7 | 5.8* | 0.0 | -0.8 | -5.9
O=C(c1cccc([N+](=O)[O-])c1)N1CCN(c2cccc(Cl)c2)CC1 | 13.4 | 8.4 | 0.6 | 0.5 | . | .
COC(=O)c1cc(CNC(=O)CCl)cs1 | 11.6 | 0.4 | 0.9 | -0.1 | . | .
COC(=O)c1ccc(/C=N\NC(=O)CNc2ccc(C)cc2)cc1 | -1.5 | 1.0 | 1.1 | 0.0 | . | .
O=C1/C(=C\c2cccc([N+](=O)[O-])c2)SC(=S)N1N1C(=O)c2ccccc2C1=O | -9.9 | -6.3 | 5.0* | -0.1 | 0.3 | 10.2
SMILES | TEAD-YAP block | MITF primary | GPR151 activ | FBW7 act | GPR151 confirm | GPR119 counter
CCCS(=O)(=O)N1CCN=C1SCc1cccc([N+](=O)[O-])c1 | -14.0 | 7.7 | 5.3* | 0.0 | -0.4 | -2.1
COc1ccc(C(=O)N2C(=S)C(c3ccccc3)=NC2(C)C)cc1OC | 14.9 | 23.6 | 1.3 | -0.2 | . | .
COc1cc(N2CCOCC2)ccc1/C=C1\C(=O)NC(=S)N(c2ccc(F)cc2)C1=O | 8.4 | 6.6 | 5.2* | -0.2 | -0.4 | -4.2
CCC(C)n1c(=N)c(C(=O)NC2CCCCC2)cc2c(=O)n3cccc(C)c3nc21 (centres undefined) | 4.8 | 6.4 | 5.2* | -0.2 | -0.1 | -6.4
CCOC(=O)C(C)Oc1ccc2ccc(=O)oc2c1 (centres undefined) | 5.3 | -4.6 | -0.4 | 0.0 | . | .
COc1cccc2sc(N3CCN(C(=O)c4cnccn4)CC3)nc12 | 8.5 | 13.0 | -1.2 | 0.1 | . | .
CC(C)C(NC(=O)CN(c1ccc(Cl)cc1Cl)S(C)(=O)=O)C(C)C | 1.6 | 9.3 | -1.4 | 0.1 | . | .
O=C1CCC(C(=O)NCc2nnc3n2CCN(Cc2ccccc2C(F)(F)F)CC3)N1 (centres undefined) | -2.9 | 1.1 | 9.8* | 0.3 | 0.2 | -4.5
COc1cc(S(=O)(=O)NCCc2ccccc2)c(OC)cc1Cl | 4.3 | -2.7 | -0.9 | 0.0 | . | .
CCC(C(=O)NCCCN1CCOCC1)n1ncn2c(cc3occc32)c1=O (centres undefined) | 0.4 | 10.9 | 9.9* | 0.1 | 1.1 | 6.9
Cc1nc2nc(C(F)(F)F)[nH]n2c(=O)c1Cc1ccccc1 | -2.5 | -3.0 | 8.1* | 0.3 | 0.0 | 0.1
CCCCNC(=O)c1cc(COc2cccc3cnccc23)on1 | 14.3 | 0.7 | 1.6 | -0.1 | . | .
CCC(C)C(NC(=O)c1ccccc1NC(=O)c1ccccc1)C(=O)N1CCOCC1 (centres undefined) | -6.6 | 5.9 | 9.8* | -0.1 | -0.7 | -1.9
Cc1ccc(NC(=O)CSc2nc3c(c(=O)n2C)SCC3)c(C)c1 | 24.7 | 4.7 | 7.4* | 0.0 | 0.2 | 6.0
CC(C)CC(NC(=O)c1ccccc1)C(=O)OCc1ccccc1 (centres undefined) | 4.0 | 14.6 | 5.6* | 0.3 | -0.8 | -3.6
CCc1ccc(N=C2N=C(N)c3ccccc32)cc1 | -31.1 | 0.7 | 2.1 | -0.1 | . | .
O=C(NCc1cccc(C(F)(F)F)c1)c1csc(Nc2ccc(C(F)(F)F)cc2)n1 | -5.7 | -11.4 | 1.3 | 0.0 | . | .
FC(F)(F)c1ccc(Nc2nc(Nc3ccc(N4CCOCC4)cc3)c3ncn(-c4ccsc4)c3n2)cc1 | 2.2 | 8.9 | -1.5 | -0.1 | . | .
Cc1ccc(NC(=O)COc2ccccc2)c(N)c1 | -44.7 | 11.4 | 0.2 | -0.1 | . | .
CC1=C(C(=O)OCc2ccccc2)C(c2cn(-c3ccccc3)nc2-c2ccc(C)cc2)C(C(=O)OCc2ccccc2)=C(C)N1 | -8.9 | 12.1 | 1.2 | 0.0 | . | .
CC[C@H](C)[C@@H]1NC(=O)[C@H]2CN(C(=O)c3cc(Cl)cc(Cl)c3)CCN2C1=O | 4.6 | -19.3 | 0.3 | 0.0 | . | .
CC(=O)c1ccc(NC(=O)CSc2ccc(C)cc2)cc1 | -39.4 | 11.7 | 5.5* | 0.1 | 0.7 | 4.0
COc1ccc(CCNC(=O)Nc2ccccc2OC)cc1 | -9.1 | -2.7 | -0.4 | 0.3 | . | .
CCOC(=O)Cn1c(-n2ccnc2)nc2c1c(=O)n(C)c(=O)n2C | 8.5 | 27.2 | 0.2 | 0.6 | . | .
CCOC(=O)c1ccc(NC(=O)/C(=C\c2ccc([N+](=O)[O-])cc2)NC(=O)c2ccco2)cc1 | 2.0 | 1.9 | 6.2* | -0.3 | 0.5 | 5.5
Cc1cc(/C=C(/C#N)c2cccc(Cl)c2)c(C)n1C | -10.8 | 0.7 | 5.6* | 0.0 | -0.3 | 0.3
